Laboratory results published in ChEMBL document CHEMBL3433997, “St. Jude Leishmania screening dataset” (2016).

Columns and labels:
Format in all cases: functional
[1] = molecular target: Solute carrier family 2, facilitated glucose transporter member 1 (Homo sapiens) (UniProt P11166); experiment: ST_JUDE_LEISH: Cytotoxicity at 2uM final concentration against transgenic Leishmania Mexicana promastigotes LmGLUT1 that are glucose transport deficient and complemented with the human glucose transporter GLUT1. Activity is measured by DNA content using SYBR green in vitro
Sequence of Solute carrier family 2, facilitated glucose transporter member 1 (Homo sapiens) (P11166 whole entry): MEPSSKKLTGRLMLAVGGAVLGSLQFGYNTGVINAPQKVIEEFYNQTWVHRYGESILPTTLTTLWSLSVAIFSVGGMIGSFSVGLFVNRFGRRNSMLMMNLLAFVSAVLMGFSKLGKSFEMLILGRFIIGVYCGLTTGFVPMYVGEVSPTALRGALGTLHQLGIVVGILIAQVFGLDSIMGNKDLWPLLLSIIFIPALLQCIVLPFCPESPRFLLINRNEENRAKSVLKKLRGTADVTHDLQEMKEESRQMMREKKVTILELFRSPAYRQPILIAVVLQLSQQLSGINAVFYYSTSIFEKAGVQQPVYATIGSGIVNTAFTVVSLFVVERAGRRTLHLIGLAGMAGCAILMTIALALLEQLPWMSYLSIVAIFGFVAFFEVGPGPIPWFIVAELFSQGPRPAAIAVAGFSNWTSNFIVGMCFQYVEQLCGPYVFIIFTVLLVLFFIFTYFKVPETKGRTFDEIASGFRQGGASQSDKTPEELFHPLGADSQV

[2] = molecular target: Hexose transporter 1 (Plasmodium falciparum) (UniProt O97467); experiment: ST_JUDE_LEISH: Cytotoxicity at 2uM final concentration against transgenic Leishmania Mexicana promastigotes LmPfHT that are glucose transport deficient and complemented with the Plasmodium falciparum hexose transporter. Activity is measured by DNA content using SYBR green in vitro
[3] = molecular target: Glucose transporter (Leishmania mexicana) (UniProt O61059); experiment: ST_JUDE_LEISH: Cytotoxicity at 2uM final concentration against transgenic Leishmania Mexicana promastigotes LmGT2 that are glucose transport deficient and complemented with the L. Mexicana glucose transporter 2. Activity is measured by DNA content using SYBR green in vitro

Compound | inhibition [1] [%] | inhibition [2] [%] | inhibition [3] [%]
Cc1cccc2nc(-c3cccc(-c4ccc(NC(=O)C(C)(C)c5ccccn5)cc4)c3)[nH]c12 | 3.05 | 1.16 | 2.94
OC(c1ccc(Cl)cc1)(c1ccc(Cl)cc1)C(c1ccc(Cl)cc1)n1ccnc1 (stereo not drawn) | 8.37 | 4.21 | 2.69
O=C(Nc1cccc(-c2csc(-c3nc4ccccc4[nH]3)c2)c1)c1cccnc1 | 1.57 | 4.05 | -0.53
O=C(Nc1ccccc1)N(Cc1cccc(-c2cccc(CNCCc3ccccc3)c2)c1)C1CCN(Cc2ccccc2)CC1 | 7.12 | 2.49 | 4.94
O=S(=O)(c1ccc(OC(F)(F)F)cc1)C1CC2CCC(C1)N2S(=O)(=O)c1ccc(Cl)c(C(F)(F)F)c1 (stereo not drawn) | 11.6 | 12.9 | 10.4
CC1(C)N=C(N)N=C(N)N1OCc1cc(Cl)c(CON2C(N)=NC(N)=NC2(C)C)cc1Cl | 0.92 | 1 | -2.89
Cc1nc2nc(N)nc(N)c2c(C)c1Cc1ccccc1I | 9.13 | 8.12 | 6.31
Fc1ccc(Nc2ccnc3cc(-c4ccc(CNCCN5CCOCC5)o4)ccc23)c(Cl)c1 | 2.04 | 2.02 | 2.34
COc1cc2c(cc1C(F)(F)F)N(C(=O)Nc1cc(-c3ccncc3)cc(-c3cccnc3)c1)CC2 | 3.84 | -0.38 | -0.7
c1ccc2c(CNc3nc(NCC4CCCCC4)nc4[nH]cnc34)cccc2c1 | 4.27 | 5.29 | 2.36
O=C(c1ccc(-c2ccc(Cl)cc2)o1)N1CCc2cc3nccc(N4CCN5CCC[C@H]5C4)c3cc21 | -1.09 | 0.64 | 0.64
CCc1cn(CCCOC)c2ccc(C(=O)N[C@@H](Cc3ccccc3)[C@H](O)CNCc3cccc(C(F)(F)F)c3)cc12 | 3.43 | 2.52 | 2.24
Cc1cccc(-n2c(=O)c3c4c(sc3n3c(SCCC(C)C)nnc23)CCCC4)c1 | 0.75 | 1.59 | -0.43
CN(C)CCOc1cc(NC(=O)Nc2ccc(Oc3ccccc3)cc2)ccc1I | 1.79 | 1.64 | -1.47
CN(C)CCOc1cc(O)c2c(c1)OC(C)(C)C=C2c1cccs1 | -0.97 | -1.11 | -0.34
CC(C)(C)c1ccc(Cc2cccc3nc(N)nc(N)c23)cc1 | 21 | 16.4 | 11.4
Clc1cc(Cl)c2cc(CN[C@H]3CCC[C@@H]3CNc3nc4ccccc4[nH]3)[nH]c2c1 | 0.55 | 1.94 | 2.36
COc1ccc(-n2nc(C)cc2C(=O)NCc2ccc(-c3c(C)noc3C)cc2)cc1 | 2.56 | 2.4 | -0.58
CN1CCCC(CN2CCN(Cc3cccc(-c4csc(-c5nc6ccccc6[nH]5)c4)c3)CC2)C1 (stereo not drawn) | 3.41 | 1.68 | 1.91

Compound | inhibition [1] [%] | inhibition [2] [%] | inhibition [3] [%]
Cc1cccc(Nc2nccc(NCC(O)c3ccc(C(F)(F)F)cc3)n2)c1 (stereo not drawn) | 10.6 | 11.4 | 2.83
O=C(/C=C/c1ccc(Cl)cc1Cl)N1CCC(CCN2CCC(c3c[nH]c4ccccc34)CC2)CC1 | 3.54 | 4.28 | 5.09
Cc1ccc(-c2ccc3c(c2)C=C(C(=O)NC2CCN(CCNC(=O)c4cccs4)CC2)CCC3)cc1 | 8.71 | 2.81 | 2.25
CC[C@H](C)CNC(=O)c1ccnc(-c2ccc(CNCCCc3ccccc3)cc2)c1 | 1.95 | 1.1 | -0.91
c1ccc(Cn2nnnc2-c2cccc(Nc3ccnc4cc(-c5nccs5)ccc34)c2)cc1 | 1.8 | 2.17 | 1.96
COc1cc(C=CC(=O)N2CCC(CCN3CCC(c4c[nH]c5ccccc45)CC3)CC2)cc(OC)c1 | 4.99 | 6.56 | 3.47
CN(C)c1ccc(CN2CCC(NC(=O)c3ccc(-c4cccc(C(F)(F)F)c4)s3)CC2)cc1 | 1.92 | -0.72 | 5.11
Cc1cccc2nc(-c3ccc(-c4cccc(NC(=O)C(C)CN(C)C)c4)s3)[nH]c12 (stereo not drawn) | -0.15 | 1.85 | 0.27
O=C(NCCCCN1CCC(c2ccc3c(c2OCC(O)c2ccc(Cl)cc2)CCCC3)CC1)c1ccc(-c2ccc(C(F)(F)F)cc2)cc1 (stereo not drawn) | 0.65 | 1.49 | 0.85
COc1ccc2c(-c3ccccc3)noc2c1 | 0.37 | 0.1 | 1.42
CCN(CC)CCN(Cc1ccc(-c2ccc(C(F)(F)F)cc2)cc1)C(=O)Cn1c(CCc2cccc(F)c2F)nc(=O)c2ccc(F)cc21 | 2.25 | 1.35 | 2.49
CC(=O)Nc1csc(-c2cnc(/C=C(\C)C[C@@H]3OC[C@H](C[C@@H]4O[C@H]4[C@@H](C)[C@H](C)O)[C@@H](O)[C@H]3O)o2)c1 | 3.6 | 4.42 | 2.39
CCOc1ccc(-c2nc(NC(=O)COc3ccc(OC)cc3)sc2C)cc1 | 9.63 | 10 | 10.1
COc1ccccc1CNc1ncc(-c2ccsc2)c(-c2nccs2)n1 | 0.14 | 0.8 | -0.05
Nc1nc(N)c2cc(NS(=O)(=O)c3ccc(-c4ccccc4)cc3)ccc2n1 | 4.33 | 3.47 | 3.56
CC(CO)(CO)NCc1cc2ccc3ccsc3c2c2ccccc12 | 77.1 | 71.3 | 48
CCc1cn2c3c(cc(C(=O)N[C@@H](Cc4ccccc4)[C@H](O)CNCC(C)C)cc13)N(C)S(=O)(=O)CC2 | 3.97 | 4.71 | 3.3
COc1ccc2nccc([C@H](O)CN3CCC(NCc4nc5cccc(F)c5[nH]4)CC3)c2c1 | 3.63 | 1.1 | 2.36
Nc1ncc(-c2ccc(Br)cc2)c(N)n1 | 1.2 | -0.78 | -0.3

Compound | inhibition [1] [%] | inhibition [2] [%] | inhibition [3] [%]
O=C(Cc1c[nH]cn1)Nc1cccc(-c2ccc(-c3nc4cc(F)ccc4[nH]3)cc2)c1 | 9.26 | 10.1 | 7.18
O=C(NCCCCN1CCC(c2ccc3c(c2OCCO)CCCC3)CC1)c1ccc(-c2ccc(C(F)(F)F)cc2)cc1 | -0.75 | 0.12 | 5.23
CC(C)CNC(=O)c1cncc(-c2ccc(CN3CCC(N4CCCC4)CC3)cc2)c1 | 1.79 | 1.64 | 2.41
COc1ccc(S(=O)(=O)N2CCCc3ccc(Br)cc32)cc1N1CCN(C(=O)C(Cl)(Cl)Cl)CC1 | 2.54 | 2.99 | 1.28
C(=NN=c1cc[nH]c2ccccc12)c1ccncc1 | 3.99 | 4.32 | 3.95
CCc1c(CCNCCCCCCNCCc2ccc([N+](=O)[O-])cc2)ccc(O)c1O | -1.33 | -0.9 | 0.31
CCN(CC)CCN(Cc1ccc(-c2ccc(C(F)(F)F)cc2)nc1)C(=O)Cn1cc(Cc2cnn(C)c2)c(=O)n2nc(-c3ccccc3)cc12 | 2.39 | 3.48 | 0.44
Oc1ccc(Br)cc1C(O)CNCc1ccccc1OCc1ccccc1 (stereo not drawn) | 2.85 | 3.54 | 2.87
Cc1nc(C)c(CC(=O)Nc2ccc(-c3cccc(-c4nc5cccc(C)c5[nH]4)c3)cc2)s1 | 2.82 | 2.89 | 4.14
N#Cc1ccc(C=CC(=O)NC2CCC(CCN3CCc4ccc(-c5cnccn5)cc4CC3)CC2)cc1 (stereo not drawn) | 4.1 | 2.97 | 0.59
O=C(Nc1cccnc1)c1cn(-c2ccccc2)nc1-c1cccs1 | 3.18 | 1.81 | -1.31
CCc1c(CCNCCCCCCNCCc2ccc(OC)c(OC)c2CC)ccc(OC)c1OC | 8.52 | 7.29 | 6.3
O=C(Nc1ccccc1)N(Cc1cccc(-c2ccc(CNCc3ccc4c(c3)OCO4)cc2)c1)C1CCN(Cc2ccccc2)CC1 | 2.89 | 4.07 | 2.52
COCCNC(=O)C(CNC(=O)c1ccc2c(c1)OCO2)NC(=O)c1ccc(-c2ccccc2)cc1 (stereo not drawn) | 3.8 | 0.37 | 0.64
O=C(Nc1ccc(C(F)(F)F)cc1)NC1CCN(c2ccnc3ccccc23)C1 (stereo not drawn) | 8.02 | 7.55 | 7.55
Cc1cc(NCCc2ccccc2)nc(NC(=N)Nc2ccccc2Cl)n1 | 9.69 | 7.74 | 7.34
Cc1cccc2nc(-c3ccc(-c4cccc(CN5CCC(CCN6CCCCC6)CC5)c4)s3)[nH]c12 | -0.21 | 0.87 | -3.24
CCc1cc(NC2CCN(C)CC2)nc(Nc2ccc(C)cc2)n1 | 7.94 | 4.93 | -1.22
